What all share (assay): NCI-60 one-dose screen, 48 h (100 = growth as untreated, 0 = no growth, -100 = all killed)
Conditions in all cases: 10 µM unless noted

The subject of assay [1] is HCT-15 colon.
Assay [2] deals with HT29 colon.
Assay [3] deals with SNB-75 CNS.
The subject of assay [4] is SNB-19 CNS.
Assay [5] deals with U251 CNS.
The test system of assay [6] is PC-3 prostate.
Assay [7] deals with SK-MEL-5 melanoma.
Assay [8] relates to UACC-62 melanoma.
For assay [9], the system named is LOX IMVI melanoma.
Assay [10] has as its system SK-MEL-28 melanoma.

Among the data in PubChem BioAssay (NCI) are growth values, retold here.

Compounds without any hit were thinned out: in the full panel of roughly 83,000, 20% have a hit.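 Each cell line was grown in a 96-well plate and treated with one concentration of compound for 48 hours. Values below 10 were considered active.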 Values without a mark were called inactive. Calls of active or inactive are those of the source.

Consider `N#C/C(=C/c1ccc(O)c([N+](=O)[O-])c1)c1nc(-c2ccc([N+](=O)[O-])cc2)cs1`, for which the growth in assay [1] is 24.7%; in [2], 52.7%; in assay [3], 80.5%; in assay [4], 34.5%; in [5] it was 22.1%; in assay [6], 29.9%. In addition, the growth in assay [7] is 5.51% (active); in assay [8], -17.2% (active); in [9], 38.2%; in [10], 35.5%.
In the case of `N#CCNc1ccc(C(=O)O)cc1`, the growth in [1] was 105%; in assay [2], 101%; in [3], 103%; in [4] it was 102%; in assay [5] it was 95%; in assay [6], 94.3%. In addition, the growth in assay [7] was 101%; in [8], 107%; in assay [9], 98.5%; in assay [10], 118%.
In the case of `COc1ccc(-n2cc(COc3ccc4c5ccnc(C)c5n(CC(C)C)c4c3)nn2)cc1`, the growth in assay [1] is 63.4%; in assay [2], 16%; in [3], 61.8%; in [4], 78.4%; in [5], 69.9%; in assay [6] it was 55.6%. For the same molecule, the growth in assay [7] is 58.2%; in [8] it was 71%; in [9], 77.3%; in assay [10], 87.4%.
For the molecule `N#Cc1c(NC(=O)c2cccs2)[n+]([O-])c2cc(C(F)(F)F)ccc2[n+]1[O-]`, the growth in [1] was 117%; in [2], 107%; in assay [3], 92.6%; in [4], 106%; in [5], 104%; in assay [6], 65.1%. Also, the growth in assay [7] is 58%; in [8] it was 96.8%; in assay [9] it was 94.7%; in assay [10] it was 120%.
In the case of `C1=CC2=CC=C3C=CC=C4C(c5nc6c7ccccc7c7ccccc7c6[nH]5)=CC(=C1)C2C34` (stereo not given), the growth is 90.8% in assay [1]; 102% in [2]; 102% in assay [3]; 103% in [4]; 104% in [5]; 78.8% in assay [6]. Further, the growth in assay [7] is 101%; in assay [8] it was 61.6%; in assay [9], 86.3%; in [10], 107%.
Turning to `O=S(=O)(Nc1nccs1)c1ccc(Nc2nc(-c3ccncc3)cs2)cc1`, the growth in assay [1] was 103%; in assay [2] it was 120%; in [3] it was 84.7%; in assay [4], 101%; in [5] it was 95.2%; in assay [6], 96.8%. Besides, the growth was 107% in assay [7], 94.7% in [8], 95.8% in assay [9] and 109% in assay [10].
With `Nc1c(C(=O)Nc2cccc3ccccc23)sc2nc3c(cc12)COCC3`, the growth is 32.2% in [1]; 12.4% in assay [2]; 30.9% in assay [3]; 33.4% in [4]; 30% in assay [5]; 53.5% in assay [6]. Further, the growth in assay [7] was 31%; in [8], 30.2%; in [9] it was 42.7%; in [10], 60.6%.
In the case of `COc1ccc2[nH]c(-c3ccccc3)c(C=C(C#N)C#N)c2c1`, the growth was 36.3% in assay [1]; 17.2% in [2]; -5.72% (active) in assay [3]; 73.2% in [4]; 35.2% in [5]; 13.2% in [6]. The growth in [7] was 8.94% (active); in assay [8], 22.1%; in assay [9], 42.6%; in assay [10] it was 44%.
Regarding `Nc1ccccc1NS(=O)(=O)c1ccc(Cl)cc1`, the growth was 102% in [1]; 91.7% in assay [2]; 81.8% in assay [3]; 96.6% in assay [4]; 101% in assay [5]; 91.5% in assay [6]. Further, the growth in [7] is 94.4%; in assay [8], 91.4%; in assay [9], 92.1%; in assay [10] it was 96.8%.
Consider `Nc1c(C(=O)Nc2ccccc2Cl)sc2nc3c(cc12)CN(Cc1ccccc1)CC3`, for which the growth in [1] is 95.7%; in assay [2], 101%; in [3], 113%; in [4] it was 109%; in assay [5] it was 114%; in [6], 104%. Moreover, the growth in assay [7] is 97.7%; in [8], 101%; in assay [9], 99.7%; in assay [10], 102%.
With `COc1cc([C@H](C)c2ccc3ccccc3c2)cc(OC)c1OC`, the growth in assay [1] was 21.7%; in assay [2], 8.72% (active); in assay [3] it was 0.258% (active); in [4], 32.7%; in assay [5], 19.6%; in assay [6], 30.5%. Besides, the growth was 18.1% in [7], 32.5% in assay [8], 48.6% in assay [9] and 61.8% in assay [10].
Regarding `COc1cc2nc3c(=O)n(CCN(C)C)cnn3c(=O)c2cc1OC`, the growth in [1] was 103%; in [2], 101%; in assay [3], 76.4%; in assay [4], 105%; in [5], 107%; in [6] it was 102%. Besides, the growth was 98.7% in assay [7], 101% in assay [8], 97.9% in [9] and 102% in [10].
For `COc1ccc(NC(=O)Nc2ccc(Nc3nc(C)cc(Nc4ccc(C)cc4)n3)cc2)cc1`, the growth is -78.9% (active) in assay [1]; -84.8% (active) in [2]; -92.8% (active) in [3]; -69.2% (active) in [4]; -83.9% (active) in [5]; -93.3% (active) in [6]. Besides, the growth in assay [7] was -72.7% (active); in assay [8], -83% (active); in assay [9] it was -85.3% (active); in assay [10], -76.8% (active).
